Test results taken from publication PMC8384837, “Expanding the binding specificity for RNA recognition by a PUF domain”.

Molecular target: PUM1 PUF domain R4-ARM (Homo sapiens, UniProt Q14671 828-1176, N971A;H972R;Q975M)
Experiment: yeast three-hybrid, YBZ-1, SC-Leu-His + 0.5 mM 3-AT, 4 days
Conditions: tags: N-Gal4 AD-HA kept; label: inside an RPR1-promoter hybrid RNA with tandem MS2 sites; ssRNA
In short: (§1)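 Pumilio-1 PUF domain libraries, randomized at the three base-contacting residues of each repeat, were co-expressed with matching RNA elements from a centromeric plasmid in strain YBZ-1, which carries a LexA–MS2 coat fusion and a HIS3 reporter. Transformants grew for four days on SC-Leu (input) or on SC-Leu-His + 0.5 mM 3-AT (selection), and the repeat regions were PCR-amplified and Illumina-sequenced. The interaction score is the log change in variant frequency from input to selection. That logarithm is base 2, with a pseudocount of 1 where a variant was absent.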

Row | Sequence | binding signal
1 | GGCUAGAACUAGUGGAUCCCCCGGCGCCCGGCGGCUCGAGCCCGGGUAAGUGUAUAUAGUCUGCAUGCCGCCGGGCGCCAUGCCUGCAGGUCGACUCUAGAAAACAUG | 1.47 log2 enrichment (interaction score)
2 | GGCUAGAACUAGUGGAUCCCCCGGCGCCCGGCGGCUCGAGCCCGGGUAAGUGUAAAUAGUCUGCAUGCCGCCGGGCGCCAUGCCUGCAGGUCGACUCUAGAAAACAUG | 4.11 log2 enrichment (interaction score)
3 | GGCUAGAACUAGUGGAUCCCCCGGCGCCCGGCGGCUCGAGCCCGGGUAAGUGUACAUAGUCUGCAUGCCGCCGGGCGCCAUGCCUGCAGGUCGACUCUAGAAAACAUG | 2.37 log2 enrichment (interaction score)

Molecular target: PUM1 PUF domain R5-TRV (Homo sapiens, UniProt Q14671 828-1176, C1007T;Q1011V)
Experiment: as above
Conditions: tags: N-Gal4 AD-HA kept; label: inside an RPR1-promoter hybrid RNA with tandem MS2 sites; ssRNA
In short: as §1

PUM1 PUF domain R5-TRV, sequence (Q14671 828-1176 C1007T/Q1011V): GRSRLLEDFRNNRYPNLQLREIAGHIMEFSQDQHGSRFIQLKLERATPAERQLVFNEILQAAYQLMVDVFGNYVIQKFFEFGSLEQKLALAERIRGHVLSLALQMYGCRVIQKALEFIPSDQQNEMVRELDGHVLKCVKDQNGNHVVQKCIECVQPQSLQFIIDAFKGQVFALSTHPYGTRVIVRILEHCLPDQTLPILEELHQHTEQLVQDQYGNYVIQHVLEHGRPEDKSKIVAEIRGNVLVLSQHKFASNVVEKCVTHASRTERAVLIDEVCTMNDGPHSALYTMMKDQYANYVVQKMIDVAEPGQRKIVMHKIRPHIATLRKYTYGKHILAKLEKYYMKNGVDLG

Row | Sequence | binding signal
4 | GGCUAGAACUAGUGGAUCCCCCGGCGCCCGGCGGCUCGAGCCCGGGUAAGUGUUAAUAGUCUGCAUGCCGCCGGGCGCCAUGCCUGCAGGUCGACUCUAGAAAACAUG | 3.28 log2 enrichment (interaction score)
5 | GGCUAGAACUAGUGGAUCCCCCGGCGCCCGGCGGCUCGAGCCCGGGUAAGUGUAAAUAGUCUGCAUGCCGCCGGGCGCCAUGCCUGCAGGUCGACUCUAGAAAACAUG | 4.29 log2 enrichment (interaction score)
6 | GGCUAGAACUAGUGGAUCCCCCGGCGCCCGGCGGCUCGAGCCCGGGUAAGUGUGAAUAGUCUGCAUGCCGCCGGGCGCCAUGCCUGCAGGUCGACUCUAGAAAACAUG | 3.38 log2 enrichment (interaction score)

Molecular target: PUM1 PUF domain R8-CYR (Homo sapiens, UniProt Q14671 828-1176, N1122C;Q1126R)
Experiment: as above
Conditions: tags: N-Gal4 AD-HA kept; label: inside an RPR1-promoter hybrid RNA with tandem MS2 sites; ssRNA
In short: as §1

PUM1 PUF domain R8-CYR, sequence (Q14671 828-1176 N1122C/Q1126R): as the sequence (Q14671 828-1176 C1007T/Q1011V) above, with T180C, V184Q, N295C, Q299R counted along it

Row | Sequence | binding signal
7 | GGCUAGAACUAGUGGAUCCCCCGGCGCCCGGCGGCUCGAGCCCGGGUAAGCGUAAAUAGUCUGCAUGCCGCCGGGCGCCAUGCCUGCAGGUCGACUCUAGAAAACAUG | 4.19 log2 enrichment (interaction score)
8 | GGCUAGAACUAGUGGAUCCCCCGGCGCCCGGCGGCUCGAGCCCGGGUAAGGGUAAAUAGUCUGCAUGCCGCCGGGCGCCAUGCCUGCAGGUCGACUCUAGAAAACAUG | 2.63 log2 enrichment (interaction score)
9 | GGCUAGAACUAGUGGAUCCCCCGGCGCCCGGCGGCUCGAGCCCGGGUAAGUGUAAAUAGUCUGCAUGCCGCCGGGCGCCAUGCCUGCAGGUCGACUCUAGAAAACAUG | 4.59 log2 enrichment (interaction score)
